Sampled rows, rich in hits. Any-hit rate of the full collection: about 1.1%.
RXFP1 antagonist: RXFP1 (human) relaxin receptor antagonism; HEK293-RXFP1, relaxin-stimulated cAMP HTRF, 30 min; active compounds read low; activity change, negative = inhibition, % at 57.5 µM; actives 0.59% (n = 350,000); AID 1259400;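 active = activity change of -60% or lower, but not beyond a set lower limit; inconclusive = change between -60% and -40%, or beyond the set limit; inactive = change above -40%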; also: % is scaled to controls: 0 for no effect and ±100 for the full control effect
RXFP1 agonist: RXFP1 (human) receptor agonism. HEK293T-RXFP1 cAMP TR-FRET, 30 min; response scale: percent of porcine relaxin response, buffer zero. actives 0.3% (n = 370,000). Q9HBX9. AID 2676. Potency, µM (top dose mostly 57.5 µM), inactives show top-dose activation, most hits filed as activators; also: potency is read from the fitted curve at half-maximal effect; % is scaled to controls: 0 for no effect and ±100 for the full control effect; nearly all actives have a fitted effect of over 60% in size
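HEK293T cells stably expressing RXFP1 were pretreated with the PDE4 inhibitor Ro 20174, exposed to compounds for 30 min at 37C, lysed, and cAMP was read by TR-FRET. Data normalized to buffer (basal) and 29 nM porcine relaxin (100%).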
gsp agonist: agonists of gsp mutant (McCune-Albright syndrome); Potency, µM (top dose mostly 76.9 µM), for inactives: top-dose activation (cAMP increase), most hits filed as activators; AID 624287; actives 0.13% (n = 340,000); gsp mutant cells, cAMP HTRF, 30 min; active = well fitted activation curve with a large enough effect; inconclusive = small, poorly fitted or top-dose-only effect, or another doubt; inactive = no such curve, though single readings can be large or run the other way; cell line not stated here;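 also: phosphodiesterase inhibitor Ro 20-1724 added with compounds to block cAMP breakdown; potency is read from the fitted curve at half-maximal effect; nearly all actives have a fitted effect of over 60% in size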
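Cells stably selected in G418 were plated at 2000/well, grown 16-24 hr, then given compounds in DMSO with the PDE inhibitor […] (300 uM solution added) for 30 min at 37C; cAMP was read by HTRF.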
gsp antag: antagonists of gsp mutant (McCune-Albright syndrome); gsp-mutant cells, cAMP HTRF, 30 min; Potency, µM (titrated, usually from 76.9 µM), without a hit: top-dose activity change, negative = inhibition, usual class: inhibitors; actives 0.4% (n = 340,000); calls by dose curve; cell line not stated here;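 also: intracellular cAMP measured with PDE inhibitor Ro 20-1724 present during compound exposure; potency is read from the fitted curve at half-maximal effect; % is scaled to controls: 0 for no effect and ±100 for the full control effect; nearly all actives have a fitted effect of over 65% in size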
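Cells in G418 medium, seeded 16-24 h, 37C; buffer exchange to DPBS + 1 mM CaCl2, 0.5 mM MgCl2, 0.05% BSA; cpds in DMSO + […] (300 uM stock), 30 min 37C; HTRF cAMP detection.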
ASM inhibitor: inhibitors of human secretory acid sphingomyelinase; actives 0.006% (n = 340,000); AID 504937; P17405; Potency, µM (series often up to 57.5 µM), for the others: at the highest dose activity change, negative = inhibition, most hits filed as inhibitors; placental ASM, HMU-PC fluorogenic substrate, 60 min; also: potency is read from the fitted curve at half-maximal effect
Target sequence (P17405 47-631 limits assumed): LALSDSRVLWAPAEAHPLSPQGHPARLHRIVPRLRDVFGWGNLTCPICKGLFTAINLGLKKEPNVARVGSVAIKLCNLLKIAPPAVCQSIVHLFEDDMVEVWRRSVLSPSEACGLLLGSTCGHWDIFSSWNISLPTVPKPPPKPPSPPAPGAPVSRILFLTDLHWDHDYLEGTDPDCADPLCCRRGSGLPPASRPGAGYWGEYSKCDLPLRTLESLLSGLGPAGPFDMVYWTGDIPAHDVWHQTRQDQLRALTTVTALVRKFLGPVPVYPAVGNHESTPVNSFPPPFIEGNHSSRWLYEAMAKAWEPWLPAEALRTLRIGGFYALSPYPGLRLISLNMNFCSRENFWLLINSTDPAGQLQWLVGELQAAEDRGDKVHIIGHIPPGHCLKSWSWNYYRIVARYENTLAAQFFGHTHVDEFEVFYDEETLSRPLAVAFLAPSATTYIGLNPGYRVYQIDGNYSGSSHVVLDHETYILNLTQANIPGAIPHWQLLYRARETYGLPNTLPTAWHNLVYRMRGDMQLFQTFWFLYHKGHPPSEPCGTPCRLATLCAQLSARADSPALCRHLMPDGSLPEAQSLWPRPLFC
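Fluorescence read-out (Ex 386 nm, Em 447 nm) after stopping the reaction at pH 10. Enzyme: ASM from human placenta; substrate HMU-PC0, 9 uM final; 60 min, 37 °C. Compound preincubation 10 min, ambient temperature.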
a7 integrin act: integrin-mediated muscular dystrophy alleviation activation | alpha7betagal myoblasts, beta-gal FDG fluorescence, 48 h | Potency, µM (top dose mostly 38.3 µM), for inactives: at the highest dose activation, most hits filed as activators | actives 0.064% (n = 350,000);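 also: potency is read from the fitted curve at half-maximal effect; 100% = response of the positive control SU9516; nearly all actives have a fitted effect of over 60% in size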
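alpha7betagal+/- myoblasts (passage 13, 250/well) treated 48 h at 37C with compounds at 1:260 dilution of DMSO stock. Lysed, then beta-galactosidase activity read as FDG fluorescence (ex 480/em 540) after 30 min, with pre-read for autofluorescence.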
The depositor's hits bear a star; [ ] = remark or other dose. Unless noted, calls follow the shape of the dose curve; as a rule, active = well fitted curve in the direction sought with a large enough effect; inconclusive = small, poorly fitted or top-dose-only effect, or another doubt; inactive = no such curve, though single readings can be large; an effect the other way counts as inactive or inconclusive.

Results for COC(=O)C1[C@@H](OC)C(OC(=O)COc2ccc(OC)cc2)C[C@@H]2CN3CCc4c([nH]c5cc(OC)ccc45)[C@H]3C[C@H]12 (some centres undefined) ?
RXFP1 antagonist: -29

Results for COc1ccc(N(CC(=O)N/N=C/c2cc(OC)ccc2OC)S(=O)(=O)c2ccccc2)cc1 ?
RXFP1 antagonist: -1; RXFP1 agonist: 0%; gsp agonist: -2%; gsp antag: -12%; ASM inhibitor: 191%; a7 integrin act: -11%

Results for Cc1cc(/C=N/n2cnnc2)c(C)n1-c1ccc(OCc2ccc(F)cc2)cc1 ?
RXFP1 antagonist: -68*; RXFP1 agonist: 0%; gsp agonist: 4%; gsp antag: 2%; ASM inhibitor: -12%; a7 integrin act: -55%

How did Cc1ccc(N=C2NC(=O)/C(=C/c3cccs3)S2)cc1C do in these assays?
RXFP1 antagonist: -77*; RXFP1 agonist: 0%; gsp agonist: inconclusive; gsp antag: -30%; ASM inhibitor: -5%; a7 integrin act: 13%

What do the screens show for `COC(=O)CC1=C(c2ccc([N+](=O)[O-])cc2)CCC1=O`?
RXFP1 antagonist: 8; gsp agonist: -15%; gsp antag: -12%; ASM inhibitor: 4%; a7 integrin act: -13%

Results for COc1ccc(S(=O)(=O)N2CCOCC2)cc1NC(=O)CSc1nnc2ccccn12 ?
RXFP1 agonist: 3.5µM*

How did CCOC(=O)c1nnc(-c2ccc(C)cc2)nc1N1CCSCC1 do in these assays?
RXFP1 antagonist: -68*; RXFP1 agonist: 0%; gsp agonist: 8%[15.4 µM]; gsp antag: -15%; ASM inhibitor: -4%; a7 integrin act: 17%

What do the screens show for `Cc1sc2ncnc(N3CCC(C(=O)NNC(=O)COc4ccc(Cl)cc4)CC3)c2c1C`?
RXFP1 antagonist: -14; gsp agonist: inconclusive; gsp antag: 32µM*; ASM inhibitor: 9%; a7 integrin act: 9%

How did N#CC(C#N)=C1C=CC=CN1/C(=C\c1ccco1)C(=O)c1ccccc1 do in these assays?
RXFP1 antagonist: -104*; RXFP1 agonist: -2%; gsp agonist: inconclusive; gsp antag: 27%; ASM inhibitor: -5%; a7 integrin act: 0%

What do the screens show for `COC(=O)C1=C(C)OC(N)=C(C#N)C1c1ccccc1` (centres undefined)?
RXFP1 antagonist: -6; RXFP1 agonist: 1%; gsp agonist: 1%; gsp antag: -4%; ASM inhibitor: 1%; a7 integrin act: 1%

What do the screens show for `Oc1ccc(-c2nc3ccc(Cl)cn3c2Nc2ccc(Cl)cc2)cc1`?
RXFP1 antagonist: -67*; RXFP1 agonist: 7%

How did COc1ccc(NC(=O)NCc2cccnc2)cc1 do in these assays?
RXFP1 antagonist: -2; RXFP1 agonist: 27%; gsp agonist: inconclusive; gsp antag: inconclusive; ASM inhibitor: 6%; a7 integrin act: inconclusive

What do the screens show for `COc1ccc(CC(=O)Nc2nnc3n2CCS3)cc1`?
RXFP1 agonist: 0%

Results for O=C(NC(=S)N(CCO)Cc1ccccc1)c1ccc(F)cc1Cl ?
RXFP1 antagonist: 0; RXFP1 agonist: 2%; gsp agonist: inconclusive; gsp antag: -8%; ASM inhibitor: 2%; a7 integrin act: -23%

What do the screens show for `CC1=Nc2ccc(C)cc2/C1=C/c1c(N)n2c(S(=O)(=O)C(C)C)nsc2nc1=O`?
RXFP1 antagonist: -16; RXFP1 agonist: 0%; gsp agonist: -19%; gsp antag: 40µM*; ASM inhibitor: 12%; a7 integrin act: 6%

Results for Nc1nc(N)c(-c2cccc(C(F)(F)F)c2)c(Cc2cccc(C(F)(F)F)c2)n1 ?
RXFP1 antagonist: -93*; gsp agonist: 3%; gsp antag: 2%; ASM inhibitor: -1%; a7 integrin act: -18%

Results for O=C(N/N=C/c1cccc(O)c1)c1cc(-c2ccc3c(c2)OCO3)n[nH]1 ?
RXFP1 antagonist: -69*; RXFP1 agonist: 0%; gsp agonist: -42%; gsp antag: -34%; ASM inhibitor: -7%; a7 integrin act: -8%

How did Cc1ccc(-n2cccc2/C=C2/C(=N)N3C(=NC2=O)SN=C3S(C)(=O)=O)cc1Cl do in these assays?
RXFP1 antagonist: -40; RXFP1 agonist: -1%; gsp agonist: -6%; gsp antag: -12%; ASM inhibitor: 6%; a7 integrin act: 16%

Results for COCCCNC(=S)N1CCN(c2nc(-c3ccccc3)cs2)CC1 ?
RXFP1 antagonist: 0; RXFP1 agonist: 0%; gsp agonist: inconclusive; gsp antag: 32µM*; ASM inhibitor: -11%; a7 integrin act: 11%

What do the screens show for `Cc1ccc(Cl)cc1N1CCN(C(=O)c2cccn2-c2nnc(N3CCCC3)s2)CC1`?
RXFP1 antagonist: -83*; RXFP1 agonist: -4%

What do the screens show for `Cc1cc(C)n(C(=O)CNC(=O)c2ccc(C(C)(C)C)cc2)n1`?
RXFP1 antagonist: -116*; RXFP1 agonist: -3%; gsp agonist: 8%; gsp antag: 1%; ASM inhibitor: -4%; a7 integrin act: 16%

Results for CCCCC1=CC2=C(c3ccco3)C(=O)C(C)(OC(=O)c3ccc(OC)cc3)C(=O)C2=CN1CC(C)C (centres undefined) ?
RXFP1 agonist: 16µM*; gsp agonist: inconclusive; gsp antag: 30%; ASM inhibitor: -2%; a7 integrin act: 36%

Results for Cc1ccc(CNC(=O)c2cnc(N(C)C)nc2)cc1 ?
RXFP1 antagonist: 2; RXFP1 agonist: 4%

What do the screens show for `COc1cc(/C=C(\C#N)C(=O)N2CCOCC2)cc(Br)c1O`?
RXFP1 antagonist: -1; RXFP1 agonist: 3%; gsp agonist: 13%; gsp antag: -12%; ASM inhibitor: -3%; a7 integrin act: -22%

How did C=CCc1cc(Cl)ccc1OCCOCCNC(C)CC (centres undefined) do in these assays?
RXFP1 antagonist: inconclusive; RXFP1 agonist: -3%; gsp agonist: 4%[15.4 µM]; gsp antag: 6%; ASM inhibitor: -2%; a7 integrin act: -52%

Results for COCCCNC(=O)CSc1nc2cc3c(cc2c(=O)n1CCCCCC(=O)NCc1ccc(OC)cc1)OCO3 ?
RXFP1 antagonist: -26; RXFP1 agonist: -1%

From PubChem BioAssay
